# Source: PubChem BioAssay (NCATS)
# Tests used:
# [1] = qHTS profiling of the MIPE4 collection as inhibitors of Plasmodium falciparum (3D7) proliferation (AID 743344);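 further: scaled between DMSO vehicle wells and 0.29 µM artemisinin as full inhibition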; settings: P. falciparum 3D7 in erythrocytes, SYBR Green DNA fluorescence, 72 h; at 28.5 µM unless noted
# How it was run: (§1)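 Erythrocytes infected with P. falciparum (0.3% parasitemia, 2.5% hematocrit) incubated with compounds 72 h at 37 C, 5% CO2. Lysis with saponin/Triton buffer containing SYBR Green I, overnight at room temperature in the dark; DNA fluorescence (485/535 nm) normalised to 0.29 uM artemisinin and DMSO.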
# [2] = qHTS profiling of the MIPE4 collection as inhibitors of Plasmodium falciparum (DD2) proliferation (AID 743345); settings: P. falciparum Dd2 in erythrocytes, SYBR Green DNA, 72 h; at 28.5 µM unless noted
# How it was run: as §1
SMILES,"parasite growth, % of DMSO control [1] [%]","parasite growth remaining, % of DMSO control (lower = more inhibition) [2] [%]"
COc1ccc(-n2c(C)c([N+](=O)[O-])c3ccc(O)cc32)cc1,80.7,78.7
NS(=O)(=O)c1ccc(NC2=CC(=O)c3ccccc3C2=O)cc1,6.05,
Oc1ccc(C2=Cc3ccc(O)cc3OC2)cc1,19.6,
